Reference: PubChem BioAssay
The source made the active and inactive calls.

How the values were obtained:
Albumin (Bos taurus) = Albumin (Bos taurus) (UniProt P02769); assay: bovine serum albumin binders on microarray, profiling panel, artefact control for SMM control protein annotation, biochemical, small-molecule microarray, Alexa647 label, 635/667 nm fluorescence (AID 1118); conditions: BSA-A647 binding, fluorescence 635 nm, higher = more signal;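 note: score merges 667 nm emission intensity and signal-to-noise per printed compound spot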
Sequence of Albumin (Bos taurus) (P02769 whole entry, looked up): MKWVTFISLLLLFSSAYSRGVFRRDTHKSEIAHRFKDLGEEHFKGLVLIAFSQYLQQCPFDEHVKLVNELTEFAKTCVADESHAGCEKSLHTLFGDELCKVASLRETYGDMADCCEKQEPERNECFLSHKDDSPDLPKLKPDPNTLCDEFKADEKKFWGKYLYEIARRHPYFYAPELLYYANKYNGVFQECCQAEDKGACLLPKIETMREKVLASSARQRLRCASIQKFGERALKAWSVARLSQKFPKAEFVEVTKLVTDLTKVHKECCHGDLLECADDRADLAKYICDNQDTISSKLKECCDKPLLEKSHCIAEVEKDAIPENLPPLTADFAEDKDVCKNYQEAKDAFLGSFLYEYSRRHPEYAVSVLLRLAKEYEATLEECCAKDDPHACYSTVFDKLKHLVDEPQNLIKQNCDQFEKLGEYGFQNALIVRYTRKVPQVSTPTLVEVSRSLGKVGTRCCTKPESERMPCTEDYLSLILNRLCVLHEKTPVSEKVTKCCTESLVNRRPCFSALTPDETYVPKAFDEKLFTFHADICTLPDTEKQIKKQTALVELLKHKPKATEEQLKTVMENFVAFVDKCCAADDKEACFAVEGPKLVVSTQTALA

[1] = small-molecule microarray binders of probe aXIP, primary screen, biochemical, NeuroSMM set, 635/667 nm fluorescence (AID 1119); conditions: higher = more signal, called active from +8 up or from −8 down;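 note: probe is the protein aXip251-270 applied at 1 µg/mL to compound-printed slides; binding of probe to printed compounds measured as 667 nm fluorescence plus signal to noise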
[2] = small-molecule binders of probe aNOTCH3, primary screen, biochemical, small-molecule microarray, 635/667 nm fluorescence (AID 1120); conditions: higher = more signal;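 note: probe is a biotin-tagged antibody raised against NOTCH3 rather than NOTCH3 protein; score merges spot fluorescence near 667 nm with spot signal to noise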
[3] = small-molecule binders of probe aNOTCH2, primary screen, biochemical, small-molecule microarray, 635/667 nm fluorescence (AID 1121); conditions: higher = more signal;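 note: score merges feature fluorescence read at 667 nm with its signal to noise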
[4] = biological target: Carbonic anhydrase 2 (Homo sapiens) (UniProt P00918); assay: CAII small-molecule binders, profiling panel, biochemical, small-molecule microarray, Alexa647-labelled CAII (AID 1122); conditions: CAII-A647 binding fluorescence, higher = more signal
[5] = COS7 lysate on small-molecule microarray, probe aHis, 635 nm (AID 1123); conditions: COS7 cell lysate, fluorescence, higher = more signal;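 note: z-score combines 667nm fluorescence intensity with signal-to-noise per printed compound spot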
[6] = compound binding in COS7 lysate, probe aLAP1, primary screen, cell lysate, small-molecule microarray (AID 1124); conditions: probe aLAP1, fluorescence, higher = more signal;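 note: lysate comes from COS7 cells expressing LAP1 and is applied at 0.3 µg/mL; score merges spot fluorescence near 667 nm with signal-to-noise over triplicate slides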
Sam68 (KHDRBS1) = assay: Sam68 small-molecule binders, primary screen, biochemical, small-molecule microarray, 635 nm fluorescence (AID 1125); conditions: small-molecule microarray binding, higher = more signal;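 note: score merges 667 nm channel intensity with signal to noise over triplicate slides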
[7] = tested on: Chordin-like protein 2 (CHRDL2); assay: CHRDL2 small-molecule binders, primary screen, biochemical, small-molecule microarray, 635 nm fluorescence (AID 1126); conditions: small-molecule microarray binding, fluorescence 635 nm; higher = more signal;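 note: printed compound slides probed with Chrdl2 protein at 4 µg/mL for 1 h at 4 C; score merges 667 nm emission intensity with signal to noise over three replicate slides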
[8] = biological target: Concanavalin-A (Canavalia ensiformis) (UniProt P02866); assay: ConA small-molecule binders, primary screen, artefact control for SMM control protein annotation, biochemical, small-molecule microarray, Alexa647 label, 635 nm (AID 1127); conditions: ConA-A647 binding fluorescence, higher = more signal;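 note: z combines 667 nm emission intensity with signal-to-noise across three replicate slides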
Sequence of Concanavalin-A (Canavalia ensiformis) (P02866 whole entry, looked up): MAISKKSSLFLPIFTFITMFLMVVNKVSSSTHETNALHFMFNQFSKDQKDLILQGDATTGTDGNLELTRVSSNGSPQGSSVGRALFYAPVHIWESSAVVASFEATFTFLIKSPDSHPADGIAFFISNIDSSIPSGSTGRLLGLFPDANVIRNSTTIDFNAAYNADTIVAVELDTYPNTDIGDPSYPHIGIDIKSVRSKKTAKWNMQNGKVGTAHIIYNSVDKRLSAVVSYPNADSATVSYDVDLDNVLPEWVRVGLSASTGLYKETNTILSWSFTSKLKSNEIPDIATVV

[9] = anti-His antibody binders, primary screen, artefact control for SMM control protein annotation, biochemical, small-molecule microarray, 635 nm fluorescence (AID 1128); conditions: anti-His Alexa647 antibody binding, higher = more signal;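 note: score merges feature fluorescence with signal-to-noise for each printed compound spot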
[10] = tested on: Human papillomavirus type 1a E7 protein (residues 1-88); assay: HPV1a E7 small-molecule binders, primary screen, biochemical, small-molecule microarray, residues 1-88, 635 nm (AID 1129); conditions: small-molecule microarray binding, fluorescence 635 nm; higher = more signal
[11] = biological target: Focal adhesion kinase 1 (Homo sapiens) (UniProt Q05397); assay: small-molecule microarray binders of FAK, primary screen, biochemical, 635/667 nm fluorescence, BSA, DTT (AID 1130); conditions: PTK2 binding, 635 nm fluorescence, higher = more signal;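 note: composite of spot emission at 667 nm and signal to noise over triplicate slides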
Sequence of Focal adhesion kinase 1 (Homo sapiens) (Q05397 whole entry, looked up): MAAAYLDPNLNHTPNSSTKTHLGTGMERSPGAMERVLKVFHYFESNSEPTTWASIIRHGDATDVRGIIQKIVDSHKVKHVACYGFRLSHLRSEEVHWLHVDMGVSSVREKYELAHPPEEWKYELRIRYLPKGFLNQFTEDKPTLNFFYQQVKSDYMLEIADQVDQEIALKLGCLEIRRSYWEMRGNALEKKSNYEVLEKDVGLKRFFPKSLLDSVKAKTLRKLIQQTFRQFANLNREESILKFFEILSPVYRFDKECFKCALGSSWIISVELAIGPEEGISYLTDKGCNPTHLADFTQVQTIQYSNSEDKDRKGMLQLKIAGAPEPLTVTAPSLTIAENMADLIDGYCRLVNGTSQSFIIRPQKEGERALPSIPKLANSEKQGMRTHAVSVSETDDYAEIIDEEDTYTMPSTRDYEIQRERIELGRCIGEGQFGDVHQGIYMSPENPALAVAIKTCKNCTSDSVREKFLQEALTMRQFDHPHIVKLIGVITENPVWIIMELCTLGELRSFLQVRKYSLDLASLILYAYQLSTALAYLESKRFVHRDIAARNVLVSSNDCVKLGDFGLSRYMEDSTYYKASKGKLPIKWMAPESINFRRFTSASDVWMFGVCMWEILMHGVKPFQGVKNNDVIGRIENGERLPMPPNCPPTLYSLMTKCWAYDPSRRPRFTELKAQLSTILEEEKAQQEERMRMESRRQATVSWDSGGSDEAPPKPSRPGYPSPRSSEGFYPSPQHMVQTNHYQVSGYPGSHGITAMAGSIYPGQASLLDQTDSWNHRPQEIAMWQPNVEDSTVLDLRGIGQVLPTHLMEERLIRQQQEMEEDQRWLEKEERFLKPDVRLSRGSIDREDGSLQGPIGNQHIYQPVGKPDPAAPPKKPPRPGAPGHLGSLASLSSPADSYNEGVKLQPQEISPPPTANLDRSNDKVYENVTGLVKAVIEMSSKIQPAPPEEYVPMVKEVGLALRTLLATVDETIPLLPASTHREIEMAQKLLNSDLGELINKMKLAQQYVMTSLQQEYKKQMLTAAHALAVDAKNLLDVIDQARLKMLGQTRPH

[12] = tested on: Fibrinogen (Alexa647-labelled); assay: fibrinogen binders on compound microarrays, profiling panel, artefact control for SMM control-protein annotation, biochemical, small-molecule microarray, 635/667 nm fluorescence (AID 1131); conditions: fibrinogen-A647 binding fluorescence, higher = more signal;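 note: z-score merges 667 nm fluorescence with per-spot signal-to-noise over triplicate slides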
[13] = biological target: Follistatin (Homo sapiens) (UniProt P19883); assay: follistatin binders on small-molecule microarrays, primary screen, biochemical, small-molecule microarray, 635/667 nm fluorescence (AID 1132); conditions: FST binding, 635 nm fluorescence, higher = more signal
Sequence of Follistatin (Homo sapiens) (P19883 whole entry, looked up): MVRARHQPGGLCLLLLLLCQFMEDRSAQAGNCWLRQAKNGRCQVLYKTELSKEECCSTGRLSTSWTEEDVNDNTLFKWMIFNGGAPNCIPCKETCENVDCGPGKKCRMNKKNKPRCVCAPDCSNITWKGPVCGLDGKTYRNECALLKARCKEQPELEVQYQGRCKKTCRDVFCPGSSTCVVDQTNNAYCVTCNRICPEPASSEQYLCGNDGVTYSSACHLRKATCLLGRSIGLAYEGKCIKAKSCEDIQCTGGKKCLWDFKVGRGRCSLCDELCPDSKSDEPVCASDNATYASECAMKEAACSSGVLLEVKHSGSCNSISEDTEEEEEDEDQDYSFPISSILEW

[14] = biological target: Fibroblast growth factor 2 (Homo sapiens) (UniProt P09038); assay: FGF2 binders on small-molecule microarrays, primary screen, biochemical, small-molecule microarray, 635/667 nm fluorescence (AID 1133); conditions: small-molecule microarray binding, FGF2, fluorescence 635/667; higher = more signal
Sequence of Fibroblast growth factor 2 (Homo sapiens) (P09038 whole entry, looked up): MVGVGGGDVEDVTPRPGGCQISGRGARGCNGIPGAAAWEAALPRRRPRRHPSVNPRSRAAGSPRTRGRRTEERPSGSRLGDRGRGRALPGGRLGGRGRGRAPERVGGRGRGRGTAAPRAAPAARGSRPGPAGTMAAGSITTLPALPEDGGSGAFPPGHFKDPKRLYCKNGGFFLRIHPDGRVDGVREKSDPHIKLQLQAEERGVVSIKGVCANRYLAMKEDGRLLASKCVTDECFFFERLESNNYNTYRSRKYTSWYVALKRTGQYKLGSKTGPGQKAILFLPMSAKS

[15] = mitochondrial membrane potential change in A549 cells, profiling panel, cell-based, JC-1 fluorescence, basal, 24 h, 100 nL (AID 1138); conditions: higher = more signal;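 note: A549 lung adenocarcinoma cells under basal conditions with no added stimulus; test concentration not given here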
Lefty1 = Lefty1 binders on small-molecule microarrays, primary screen, biochemical, small-molecule microarray, 635/667 nm fluorescence (AID 1139); conditions: small-molecule microarray binding, fluorescence 635/667; higher = more signal
[16] = tested on: wheat germ agglutinin (Triticum aestivum), Alexa647-labelled; assay: wheat germ agglutinin binders on compound microarrays, profiling panel, artefact control for SMM control-protein annotation, biochemical, small-molecule microarray, 635/667 nm fluorescence (AID 1140); conditions: WGA-A647 binding, 635 nm fluorescence, higher = more signal;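 note: score merges 667 nm feature emission with signal to noise over triplicate slides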
[17] = biological target: Luciferin 4-monooxygenase (Photinus pyralis) (UniProt P08659); assay: firefly luciferase enzyme inhibitors, primary screen, biochemical, luminescence, purified enzyme, 2006 set (AID 1141); conditions: SteadyGlo luminescence, 30 min, higher = more signal, called active from +8 up or from −8 down;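 note: cell-free assay with purified firefly luciferase at 100 ng per well in PBS; test concentration not given here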
Sequence of Luciferin 4-monooxygenase (Photinus pyralis) (P08659 whole entry, looked up): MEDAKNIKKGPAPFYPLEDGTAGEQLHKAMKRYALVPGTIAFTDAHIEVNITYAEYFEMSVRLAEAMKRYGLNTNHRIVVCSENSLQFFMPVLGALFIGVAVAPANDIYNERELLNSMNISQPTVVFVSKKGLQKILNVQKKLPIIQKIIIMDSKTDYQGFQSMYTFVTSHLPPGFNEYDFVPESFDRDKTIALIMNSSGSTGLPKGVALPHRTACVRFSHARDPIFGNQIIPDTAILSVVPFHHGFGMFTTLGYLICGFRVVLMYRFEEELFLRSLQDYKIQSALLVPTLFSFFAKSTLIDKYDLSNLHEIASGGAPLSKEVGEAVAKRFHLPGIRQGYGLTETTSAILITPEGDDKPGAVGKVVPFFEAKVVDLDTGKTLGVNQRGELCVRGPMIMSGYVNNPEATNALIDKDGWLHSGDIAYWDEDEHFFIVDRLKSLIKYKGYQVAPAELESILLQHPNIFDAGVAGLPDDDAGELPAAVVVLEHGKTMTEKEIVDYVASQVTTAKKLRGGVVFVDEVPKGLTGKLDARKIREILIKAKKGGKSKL

| Structure (SMILES) | composite z-score (Albumin (Bos taurus)) | composite Z-score [1] | composite z-score [2] | composite z-score [3] | composite z-score [4] | composite z-score [5] | composite z-score [6] | composite z-score (Sam68 (KHDRBS1)) | composite z-score [7] | composite z-score [8] | composite z-score [9] | composite z-score [10] | composite z-score [11] | composite z-score [12] | composite z-score [13] | composite z-score [14] | z-score [15] | composite z-score (Lefty1) | composite z-score [16] | z-score [17] |
| --- | --- | --- | --- | --- | --- | --- | --- | --- | --- | --- | --- | --- | --- | --- | --- | --- | --- | --- | --- | --- |
| COc1ccc([Si](C)(C)[C@H]2[C@H](CC(=O)N(CCO)Cc3ccccc3)O[C@@]3(C(=O)N(C)c4c(Br)cc(C)cc43)[C@@H]2C)cc1 | 0.509 | -0.324 (inactive) | -0.0072 | -0.179 | 0.731 | 1.07 | 0.0123 | 0.995 | 1.27 | 0.652 | 1.19 | 1.03 | -0.0842 | -0.009 | 1.51 | 1.84 | -0.774 | 1.57 | 0.61 | -0.342 (inactive) |
| [N-]=[N+]=NCc1ccccc1[C@H]1OC(c2ccc(OCCCO)cc2)=N[C@@]1(Cc1ccccc1N=[N+]=[N-])C(=O)NCC(O)CO (stereo not given in full) | 0.992 | 0.095 (inactive) | 0.483 | -0.0859 | 0.7 | 1.8 | 0.0939 | 1.3 | -0.603 | 1.09 | 0.363 | 1.22 | 0.566 | 0.711 | 1.13 | -0.401 | 0.118 | 0.194 | 1.12 | -2.09 (inactive) |
| COc1ccc(CCNC(=O)[C@@]2(Sc3ccc(C)cc3)CC(=O)N(Cc3ccccc3C(F)(F)F)[C@@H]2c2ccc(CO)cc2I)cc1 | 0.589 | -0.0511 (inactive) | -0.357 | 0.102 | 0.759 | 2.09 | -0.0867 | -0.3 | -0.865 | -0.71 | 2.42 | 0.0953 | -0.326 | 0.685 | -0.706 | -0.512 | 1.56 | -1.63 | 0.827 | -0.555 (inactive) |
| C=CCOC(=O)[C@@]1(Cc2ccccc2)C[C@H]2CO[C@H](c3ccc(OC)cc3)N2C1=O | 0.484 | -0.415 (inactive) | -0.0615 | -0.107 | -0.0067 | 0.146 | 0.0469 | 0.168 | 0.194 | 0.192 | 0.848 | 0.191 | 0.575 | 0.494 | 0.3 | 0.186 | 0.272 | 0.55 | 0.133 | -0.0402 (inactive) |
| COC(=O)[C@@]1(Cc2ccc(OC)cc2)[C@H]2c3cc(C(=O)N(C)C)n(Cc4ccc(C)o4)c3C[C@H]2CN1C(=O)c1ccccc1 | 0.814 | 1.24 (inactive) | 0.517 | 0.204 | 0.806 | 2.99 | 0.463 | 0.933 | -0.905 | 0.842 | 0.787 | 1.26 | 0.877 | 0.984 | 0.262 | -0.48 | 1.26 | -0.0198 | 1.1 | -18.5 (active) |
| CCOC(=O)C1=CC[C@@H](c2ccccc2F)N(S(=O)(=O)c2ccc(C)cc2)[C@H]1c1ccccc1 | 0.437 | -0.244 (inactive) | 0.103 | 0.0416 | 0.338 | 1.19 | 0.212 | 1.18 | 0.0943 | 0.83 | 0.477 | 1.07 | 0.13 | 0.756 | 0.685 | 0.0808 | 1.4 | 0.644 | 0.349 | 1.56 (inactive) |
| C#CCN(Cc1ccccc1Br)[C@H](/C=C/c1ccccc1)[C@@H](O)Cc1ccccc1 | -0.33 | 0.258 (inactive) | -0.226 | -0.167 | -0.128 | 0.222 | 0.163 | 0.446 | 0.129 | -1.01 | 0.244 | -0.548 | -0.082 | -1.24 | -1.25 | -1.23 | 0.921 | -0.62 | -0.351 | -0.629 (inactive) |
| CCCCC=C[C@@H](NC(=O)OCc1ccccc1Cl)c1ccccc1 | 0.997 | -0.418 (inactive) | 1.74 | 0.825 | 0.526 | 2.65 | 0.0357 | 1.3 | -0.747 | 1.13 | 0.361 | 1.25 | 0.128 | 0.979 | 1.19 | -0.172 | -1.55 | 0.868 | 0.385 | 0.488 (inactive) |
| Cc1ccccc1C(O)C1C=CC2C(=O)NC(=O)C2N1Nc1ccccn1 (stereo not given) | 0.65 | 0.497 (inactive) | -0.15 | -0.14 | 0.355 | 0.78 | 0.483 | -0.805 | 0.102 | -0.227 | 0.744 | 0.108 | 0.0312 | 0.693 | -0.145 | -0.227 | 0.0755 | -0.0955 | 0.159 | -0.792 (inactive) |
| CC1=C2[C@@H](CCc3ccccc3)OB(O)C[C@@H]2[C@@H]2C(=O)N(C)C(=O)[C@@H]2C1 | 0.541 | 0.706 (inactive) | 0.248 | -0.138 | 0.422 | 0.0513 | 0.76 | 0.453 | 0.723 | 0.245 | -0.463 | 0.591 | 0.0327 | 0.762 | 0.587 | 0.509 | -0.0475 | 0.617 | 0.344 | 0.143 (inactive) |
| [N-]=[N+]=NCc1ccccc1C[C@@]1(C(N)=O)N=C(c2ccc(OCCCO)cc2)O[C@@H]1c1ccccc1 | 1.09 | 0.294 (inactive) | 0.0762 | 0.0341 | 0.693 | 2.83 | 0.368 | 1.3 | -1.38 | 0.341 | 2.4 | 1.03 | 0.572 | 0.67 | 0.367 | -0.457 | 0.078 | -0.642 | 1.3 | -0.857 (inactive) |
